# In PubChem BioAssay AID1159580 (chemical genetic matrix, 2015):
# Values joined by “and” are separate entries in the source; they are usually repeats but may differ in a detail not shown here. Equal entries are not always repeated. Hit rate of the full screen: of about 5,500 compounds, about 2,000 (36%) were called active. Roughly 18% stayed inconclusive and do not appear here. No stated cut-off is given here; in the data, active means normalized growth mostly below about 0.91 (no sharp cut-off); inconclusive means no clear call, values can overlap the other calls; inactive means mostly above about 0.92. The list shows a part of the results.
# Assay: chemical genetic growth profiling, strain panel (AID 1159580);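 further: tested at 20 µM; growth read once vehicle control cultures reached saturation at 30 °C; 1 = growth at the plate median or of vehicle wells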
# Details: S. cerevisiae deletion strains, growth OD
structure (smiles),measurement,setting,value
CCCCCCCCNC(C)C(O)c1ccc(SC(C)C)cc1 (stereo not drawn),normalized growth,"locus YAL021C, strain ccr4, stronger effect = lower value",0.0594 (active)
same,normalized growth,"locus YAL026C, strain drs2, stronger effect = lower value",0.0595 (active)
same,normalized growth,"locus YAL030W, strain snc1, stronger effect = lower value",0.0546 (active)
same,normalized growth,"locus YBL061C, strain skt5, stronger effect = lower value",0.0571 (active)
same,normalized growth,"locus YBR009C, strain hhf1, stronger effect = lower value",0.0563 (active)
same,normalized growth,"locus YBR021W, strain FUR4, stronger effect = lower value",0.0834 (active)
same,normalized growth,"locus YBR023C, strain chs3, stronger effect = lower value",0.0584 (active)
same,normalized growth,"locus YBR171W, strain sec66, stronger effect = lower value",0.0741 (active)
same,normalized growth,"locus YBR229C, strain ROT2, stronger effect = lower value",0.0441 (active)
same,normalized growth,"locus YBR231C, strain swc5, stronger effect = lower value",0.0585 (active)
same,normalized growth,"locus YBR279W, strain paf1, stronger effect = lower value",0.0682 (active)
same,normalized growth,"locus YCL011C, strain gbp2, stronger effect = lower value",0.055 (active)
same,normalized growth,"locus YCL016C, strain dcc1, stronger effect = lower value",0.0618 (active)
same,normalized growth,"locus YCL029C, strain bik1, stronger effect = lower value",0.0564 (active)
same,normalized growth,"locus YCL069W, strain vba3, stronger effect = lower value",0.0585 (active)
same,normalized growth,"locus YCR088W, strain abp1, stronger effect = lower value",0.0581 (active)
same,normalized growth,"locus YDL005C, strain med2, stronger effect = lower value",0.0745 (active)
same,normalized growth,"locus YDL035C, strain GPR1, stronger effect = lower value",0.0475 (active)
same,normalized growth,"locus YDL040C, strain nat1, stronger effect = lower value",0.0579 (active)
same,normalized growth,"locus YDL074C, strain BRE1, stronger effect = lower value",0.0735 (active)
same,normalized growth,"locus YDL101C, strain DUN1, stronger effect = lower value",0.0522 (active)
same,normalized growth,"locus YDL134C, strain PPH21, stronger effect = lower value",0.047 (active)
same,normalized growth,"locus YDL185W, strain tfp1, stronger effect = lower value",0.262 (active)
same,normalized growth,"locus YDL192W, strain arf1, stronger effect = lower value",0.0576 (active)
same,normalized growth,"locus YDR001C, strain nth1, stronger effect = lower value",0.06 (active)
same,normalized growth,"locus YDR069C, strain doa4, stronger effect = lower value",0.0584 (active)
same,normalized growth,"locus YDR101C, strain arx1, stronger effect = lower value",0.0541 (active)
same,normalized growth,"locus YDR137W, strain rgp1, stronger effect = lower value",0.0948 (active)
same,normalized growth,"locus YDR150W, strain NUM1, stronger effect = lower value",0.0542 (active)
same,normalized growth,"locus YDR159W, strain sac3, stronger effect = lower value",0.0734 (active)
same,normalized growth,"locus YDR162C, strain NBP2, stronger effect = lower value",0.0459 (active)
same,normalized growth,"locus YDR195W, strain ref2",0.0984 (active)
same,normalized growth,"locus YDR297W, strain sur2, stronger effect = lower value",0.0553 (active)
same,normalized growth,"locus YDR318W, strain mcm21, stronger effect = lower value",0.0585 (active)
same,normalized growth,"locus YDR334W, strain swr1, stronger effect = lower value",0.0597 (active)
same,normalized growth,"locus YDR335W, strain msn5, stronger effect = lower value",0.0583 (active)
same,normalized growth,"locus YDR388W, stronger effect = lower value",0.054 (active)
same,normalized growth,"locus YDR392W, strain spt3, stronger effect = lower value",0.0655 (active)
same,normalized growth,"locus YDR502C, strain sam2, stronger effect = lower value",0.056 (active)
same,normalized growth,"locus YEL003W, strain gim4, stronger effect = lower value",0.0594 (active)
same,normalized growth,"locus YEL037C, strain rad23, stronger effect = lower value",0.0554 (active)
same,normalized growth,"locus YEL061C, strain CIN8 (second series), stronger effect = lower value",0.0597 (active)
same,normalized growth,"locus YEL061C, strain CIN8, stronger effect = lower value",0.0482 (active)
same,normalized growth,"locus YER015W, strain faa2, stronger effect = lower value",0.0595 (active)
same,normalized growth,"locus YER016W, strain bim1, stronger effect = lower value",0.0591 (active)
same,normalized growth,"locus YER110C, stronger effect = lower value",0.0696 (active)
same,normalized growth,"locus YER111C, strain swi4, stronger effect = lower value",0.0814 (active)
same,normalized growth,"locus YER155C, strain BEM2 (second series), stronger effect = lower value",0.0808 (active)
same,normalized growth,"locus YER155C, strain BEM2, stronger effect = lower value",0.0577 (active)
same,normalized growth,"locus YER167W, strain BCK2, stronger effect = lower value",0.0469 (active)
same,normalized growth,"locus YFR010W, strain ubp6, stronger effect = lower value",0.0616 (active)
same,normalized growth,"locus YGL078C, strain dbp3, stronger effect = lower value",0.902 (active)
same,normalized growth,"locus YGL086W, strain mad1, stronger effect = lower value",0.0521 (active)
same,normalized growth,"locus YGL167C, strain pmr1, stronger effect = lower value",0.077 (active)
same,normalized growth,"locus YGL173C, strain kem1, stronger effect = lower value",0.0661 (active)
same,normalized growth,"locus YGL227W, strain vid30, stronger effect = lower value",0.06 (active)
same,normalized growth,"locus YGL240W, strain doc1, stronger effect = lower value",0.0665 (active)
same,normalized growth,"locus YGL248W, strain PDE1, stronger effect = lower value",0.0436 (active)
same,normalized growth,"locus YGL253W, strain hxk2, stronger effect = lower value",0.0517 (active)
same,normalized growth,"locus YGR135W, strain pre9, stronger effect = lower value",0.0567 (active)
same,normalized growth,"locus YGR252W, strain gcn5, stronger effect = lower value",0.109 (active)
same,normalized growth,"locus YHR013C, strain ard1, stronger effect = lower value",0.0967 (active)
same,normalized growth,"locus YHR027C, strain rpn1, stronger effect = lower value",0.0609 (active)
same,normalized growth,"locus YHR030C, strain SLT2, stronger effect = lower value",0.0483 (active) and 0.892 (inactive)
same,normalized growth,"locus YHR079C, strain IRE1 (second series), stronger effect = lower value",0.0545 (active)
same,normalized growth,"locus YHR079C, strain IRE1, stronger effect = lower value",0.911 (inactive)
same,normalized growth,"locus YHR094C, strain hxt1, stronger effect = lower value",0.0553 (active)
same,normalized growth,"locus YHR129C, strain ARP1, stronger effect = lower value",0.0538 (active)
same,normalized growth,"locus YHR142W, strain chs7, stronger effect = lower value",0.0639 (active)
same,normalized growth,"locus YHR200W, strain rpn10, stronger effect = lower value",0.0572 (active)
same,normalized growth,"locus YIL066C, strain RNR3, stronger effect = lower value",0.0459 (active)
same,normalized growth,"locus YIL073C, strain SPO22, stronger effect = lower value",0.102 (active)
same,normalized growth,"locus YIL125W, strain kgd1, stronger effect = lower value",1 (inactive)
same,normalized growth,"locus YIR030C, strain dcg1, stronger effect = lower value",0.0568 (active)
same,normalized growth,"locus YJL092W, strain hpr5, stronger effect = lower value",0.0567 (active)
same,normalized growth,"locus YJL095W, strain BCK1 (second series), stronger effect = lower value",0.0551 (active)
same,normalized growth,"locus YJL095W, strain BCK1, stronger effect = lower value",0.0554 (active) and 0.787 (active)
same,normalized growth,"locus YJL115W, strain asf1, stronger effect = lower value",0.069 (active)
same,normalized growth,"locus YJL129C, strain trk1, stronger effect = lower value",0.0791 (active)
same,normalized growth,"locus YJL134W, strain LCB3, stronger effect = lower value",0.0468 (active)
same,normalized growth,"locus YJL154C, strain vps35, stronger effect = lower value",0.0585 (active)
same,normalized growth,"locus YJL164C, strain tpk1, stronger effect = lower value",0.0551 (active)
same,normalized growth,"locus YJL166W, strain qcr8, stronger effect = lower value",0.0569 (active)
same,normalized growth,"locus YJL168C, strain set2, stronger effect = lower value",0.0547 (active)
same,normalized growth,"locus YJL187C, strain SWE1 (second series), stronger effect = lower value",0.0448 (active)
same,normalized growth,"locus YJR043C, strain POL32, stronger effect = lower value",0.0599 (active)
same,normalized growth,"locus YJR066W, strain TOR1, stronger effect = lower value",0.885 (inactive)
same,normalized growth,"locus YJR075W, strain HOC1, stronger effect = lower value",0.0593 (active)
